KCNQ2 block: rat KCNQ2 potassium channel inhibitors, primary screen, cell-based, CHO-K1, FluxOR thallium flux, B-score. 1.1% of 310,000 active. Potassium voltage-gated channel subfamily KQT member 2 (Rattus norvegicus), O88943. B-score at 10 µM. 20 min; hits give low values. AID 2156, 2009;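 active means fluorescence ratio B-score at most minus 3 library SDs, with starting brightness B-score within 2 library SDs, cut at about -5.5 in these data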
Target sequence (O88943 whole entry, looked up): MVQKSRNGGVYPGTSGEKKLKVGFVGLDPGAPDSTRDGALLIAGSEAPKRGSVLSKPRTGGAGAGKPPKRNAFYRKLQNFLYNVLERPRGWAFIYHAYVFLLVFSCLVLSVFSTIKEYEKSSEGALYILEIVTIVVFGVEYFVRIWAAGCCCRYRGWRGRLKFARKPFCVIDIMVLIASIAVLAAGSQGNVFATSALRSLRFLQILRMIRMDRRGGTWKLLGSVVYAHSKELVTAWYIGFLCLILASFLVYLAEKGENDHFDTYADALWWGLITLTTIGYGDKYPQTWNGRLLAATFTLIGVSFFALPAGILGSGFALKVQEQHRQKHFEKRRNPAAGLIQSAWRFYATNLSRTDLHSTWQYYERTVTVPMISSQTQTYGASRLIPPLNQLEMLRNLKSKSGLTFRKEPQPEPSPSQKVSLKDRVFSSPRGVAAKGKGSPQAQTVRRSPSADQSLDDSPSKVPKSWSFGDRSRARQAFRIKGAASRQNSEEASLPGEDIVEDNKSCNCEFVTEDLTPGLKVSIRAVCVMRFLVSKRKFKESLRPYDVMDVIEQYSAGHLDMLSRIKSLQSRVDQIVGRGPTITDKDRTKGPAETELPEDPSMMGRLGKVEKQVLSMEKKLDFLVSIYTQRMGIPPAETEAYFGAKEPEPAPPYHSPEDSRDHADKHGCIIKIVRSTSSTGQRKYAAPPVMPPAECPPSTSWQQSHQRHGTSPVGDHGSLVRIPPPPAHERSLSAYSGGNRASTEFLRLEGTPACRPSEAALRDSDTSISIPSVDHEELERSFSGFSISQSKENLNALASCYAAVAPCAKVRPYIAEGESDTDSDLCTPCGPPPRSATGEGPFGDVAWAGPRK
KCNQ2 pot: potentiators of rat KCNQ2 potassium channel. Potassium voltage-gated channel subfamily KQT member 2 (Rattus norvegicus), O88943. CHO-K1 KCNQ2, FluxOR thallium flux fluorescence; hits give high values. B-score at 10 µM. 0.54% of 310,000 active. AID 2239, 2010;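 active means fluorescence ratio B-score at least 3 SD of library B-scores, with initial fluorescence B-score within 3 of them, cut at about 5.3 in these data; same plate scores as AID 2156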;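 further: B-score of peak minus minimum over baseline fluorescence ratio after K+ and Tl+ stimulus; positive B-score means potentiation of KCNQ2 with more thallium influx and brighter signal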
Kir21 conf inh: mouse Kir2.1 channel blockers, retest, confirmation, cell-based, FluxOR thallium flux, duplicate; shares compounds with KCNQ2 pot; Kir2.1-expressing cells, FluxOR thallium flux fluorescence; hits give low values; Tl flux remaining, % of negative control (hits give low values), % at 10 µM; 41% of 2,300 active; AID 2032, 2009;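 active means Primary-screen hit whose thallium flux fell at least 3 control SD below untreated wells in both duplicates, with normal baseline fluorescence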;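 further: 0% = blank wells without stimulus and 100% = stimulated no-compound controls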
HEK293 Tl flux: alters thallium flux in parental HEK293 cells, Kir2.1 counter-screen | FluxOR signal as % of negative control (100 = no effect), % at 10 µM | FluxOR thallium flux fluorescence; 0% = unstimulated blank wells | shares compounds with KCNQ2 pot | 19% of 2,300 active | AID 2105;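 active means dye signal at least 3 control SD above or below untreated wells in both duplicates, raw fluorescence within 3, either direction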;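 further: percent is based on the flux ratio of peak minus minimum fluorescence over baseline F0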
CHO-K1 ctr: nonspecific thallium flux increase in parental CHO-K1, confirmation, counter-screen for KCNQ2 potentiator project, cell-based, FluxOR thallium flux, duplicate; shares compounds with KCNQ2 pot; parental CHO-K1 cells, FluxOR thallium flux fluorescence; zero = vehicle mean+3SD, 100% = vehicle-minus-blank window; activity increase over 3SD of controls, % at 10 µM; 43% of 1,200 active; AID 2282, 2010;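 active means signal rise of at least 3 SD above the untreated control mean, in both duplicate wells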;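 further: counter screen of KCNQ2 potentiator hits so any rise reflects channel-independent effects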
KCNQ1 sel pot: human KCNQ1 channel potentiation off-target, confirmation, selectivity assay for KCNQ2 potentiator project, cell-based, CHO, FluxOR thallium flux; CHO KCNQ1 stable, FluxOR thallium flux fluorescence; beyond 3SD, as % of vehicle-control signal; shares compounds with KCNQ2 pot; 28% of 1,200 active; activation over 3SD threshold, % at 10 µM;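 active means fluorescence ratio rise of at least 3 SD of vehicle wells above their mean, in both replicate wells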;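 further: 0% = vehicle mean plus 3 SD and 100% = vehicle minus unstimulated blank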
KCNQ2 pot confirm: rat KCNQ2 channel potentiators, confirmation, cell-based, CHO, FluxOR thallium flux, duplicate. 68% of 1,200 active. AID 2287, 2010. potentiation, less the hit threshold, % at 10 µM. shares compounds with KCNQ2 pot. CHO-KCNQ2 cells, FluxOR thallium flux fluorescence;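 active means fluorescence ratio rising 3 SD or more over the vehicle control mean in both replicates, plus primary screen hit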;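 further: peak minus minimum thallium fluorescence divided by baseline after K/Tl stimulus; 0% = vehicle mean plus 3 SD and 100% = vehicle minus unstimulated blank difference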
Kir2-1 sel: mouse Kir2.1 channel activation off-target, confirmation, selectivity assay for KCNQ2 potentiator project, cell-based, HEK293, FluxOR thallium flux. shares compounds with KCNQ2 pot. HEK293 Kir2.1, FluxOR thallium flux fluorescence. activity over 3SD threshold, % at 10 µM. 2% of 1,200 active;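 active means fluorescence ratio rise of at least 3 SD above the vehicle-control mean, seen in both replicates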;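 further: 0% = vehicle mean plus 3 SD and 100% = vehicle minus no-stimulus blank window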
* hit, by the source's call; ! = not confirmed by another sample. Shown are actives, neighbours in structure and some others; about 1.6% of the full set was active somewhere.

CC1(C)Nc2ccc(O)cc2-c2c1ssc2=S was read as KCNQ2 block inactive, Kir21 conf inh 40%* and HEK293 Tl flux inactive.
Screening COc1ccc(CN(Cc2ccccn2)C(=O)CN2C(=O)COc3ccccc32)cc1 returned KCNQ2 block inactive and KCNQ2 pot 0.38.
For Cc1ccc(Cl)c(OCCCCN(C)Cc2ccccc2)c1 the results were KCNQ2 block inactive, Kir21 conf inh 20%* and HEK293 Tl flux inactive.
COc1ccc(CNCC(O)(c2ccccc2)c2ccc(F)cc2)cc1 (configuration not stated) was read as KCNQ2 block inactive, Kir21 conf inh 42%* and HEK293 Tl flux inactive.
Cc1ccc(C(=O)NCCN2C3=NC[C@@H](Cc4ccccc4)N3C[C@H]2Cc2ccc(O)cc2)cc1Br was read as KCNQ2 block inactive, Kir21 conf inh 54%* and HEK293 Tl flux inactive.
O=C(COC(=O)CCc1c[nH]c2ccccc12)NCc1ccccc1 was read as KCNQ2 block inactive.
For Cc1cccc(OCC(=O)Nc2cccc(-c3nnc(-c4ccccc4)o3)c2)c1C the results were KCNQ2 block inactive and KCNQ2 pot 0.59.
For Cc1ccc(C(=O)NCc2ccncc2)cc1S(=O)(=O)Nc1cccc(C)c1C the results were KCNQ2 block inactive.
CC(C)C[C@H](NC(=O)c1cc2cc(Cl)ccc2n1C)C(=O)N1CCC(C(=O)O)CC1 was read as KCNQ2 block inactive and KCNQ2 pot 0.44.
Cc1nc2ccc(NC(=O)NCc3ccco3)cc2s1 was read as KCNQ2 block inactive and KCNQ2 pot 0.31.
For CN(C)c1nc(SCC(=O)Nc2ccc(Cl)c(Cl)c2)nc(N2CCOCC2)n1 the results were KCNQ2 block inactive and KCNQ2 pot 1.5.
O=C(Oc1ccc(C(=S)N2CCOCC2)cc1Cl)c1ccccc1F was read as KCNQ2 block inactive, Kir21 conf inh 69%* and HEK293 Tl flux inactive.
Screening Cc1ccccc1Cn1c(=N)n(CC(O)c2ccco2)c2ccccc21 (configuration not stated) returned KCNQ2 block inactive, Kir21 conf inh 64%* and HEK293 Tl flux inactive.
Screening CCOc1ccc(C(=O)C2CCN(C(=O)c3ccc([N+](=O)[O-])cc3)CC2)cc1 returned KCNQ2 block inactive.
`CC(=O)Nc1ccc(NC(=O)COC(=O)c2ccccn2)cc1` gave KCNQ2 block inactive.
O=C(Nc1nccs1)c1ccc(COc2ccccc2Cl)o1 was read as KCNQ2 block inactive and KCNQ2 pot 0.62.
`O=C(Oc1ccccc1)n1c(=S)oc2ccccc21` gave KCNQ2 block inactive and KCNQ2 pot 3.3.

From PubChem
